# Experimental data: PubChem BioAssay AID1745847 (National Center for Advancing Translational Sciences (NCATS), 2022)
# The whole screen tested about 2,100 compounds, of which about 670 (32%) were called active. Roughly 50% stayed inconclusive and do not appear here. Some of the results follow. Values without a mark were called inactive. The call rests on the fitted dose curve; in most records, active means well fitted inhibition curve with a large enough effect; inconclusive means small, poorly fitted or top-dose-only effect; inactive means no such curve, though single readings can be large or run the other way.
# Experiment: CMV-Luciferase Counterscreen for Inhibitors of ATXN expression; further: nearly all actives have a fitted effect of over 55% in size
# Settings: HEK-293 CMV-luciferase reporter, luminescence, 24 h; series mostly up to 57.5 µM
# On the % scale 0 is the no-effect control and ±100 the full control effect; potency means the concentration at half of the fitted maximal effect.
Structure (SMILES),Potency,"activity change, negative = inhibition"
CCCCC(=O)NC(c1ccccc1Cl)c1ccc2cccnc2c1O (centres undefined),2.51 µM (active),–
COc1ccc(Cl)cc1S(=O)(=O)N1CCN(C(=O)c2n[nH]c(=O)c3ccccc23)CC1,–,-26.4% [at 11.4 µM]
O=C1c2cc(Cl)ccc2-c2c(O)cc(Cl)cc21,inactive,–
NC(Cc1ccccc1)c1csc(Nc2nccc(C(F)(F)F)n2)n1 (centres undefined),inactive,–
CCCc1cnc(NCCNCC(O)COc2ccc(Cl)c(Cl)c2)nc1 (centres undefined),31.6 µM (active),–
CN(C)CCCN(C(=O)c1ccc(S(=O)(=O)N(C)Cc2ccccc2)cc1)c1nc2c(F)cccc2s1,inactive,–
COc1cccc(OC)c1C(=O)OCC(=O)NC(=O)NCc1ccccc1,–,-4.44% [at 11.4 µM]
COc1ccc(N2C3=C(CC4=C2CC(C)(C)CC4=O)C(=O)CC(C)(C)C3)cc1,–,-2.52% [at 11.4 µM]
CCC(=O)NC(c1ccc(Cl)cc1Cl)c1ccc2cccnc2c1O (centres undefined),2.24 µM (active),–
CCCCSc1nc(C)cc(SCC(=O)N/N=C/c2cccc(OC)c2O)n1,1 µM (active),–
O=c1cnnc(N/N=C/c2ccccn2)[nH]1,1.41 µM (active),–
COc1ccc(C2CC(c3cccc(C(F)(F)F)c3)=NN2c2ccc(S(N)(=O)=O)cc2)cc1 (centres undefined),–,-28.1% [at 11.4 µM]
Cc1c(N/N=C(\C#N)C(=O)c2ccccc2)c(=O)n(-c2ccccc2)n1C,3.98 µM (active),–
O=C(N/N=C/c1ccc([N+](=O)[O-])o1)c1ccc2c(c1)OCO2,12.6 µM (active),–
COc1ccccc1-c1cc2nc(-c3ccccc3)cc(N3CCN(C(=O)c4ccoc4)CC3)n2n1,7.94 µM (active),–
Fc1ccc2[nH]c3c(NCc4ccccc4)ncnc3c2c1,0.631 µM (active),–
Cc1cc(C(=O)CN2C(=O)c3ccccc3S2(=O)=O)c(C)n1C(C)C,0.562 µM (active),–
CCCC(=O)NC(c1ccc(OC)c(OC)c1)c1cc(Cl)c2cccnc2c1O (centres undefined),4.47 µM (active),–
CCOC(=O)c1cnc2ccc(OC)cc2c1Nc1ccc(N2CCN(C)CC2)cc1,inactive,–
Cn1c(=O)c2c(nc(SCCN3CCOCC3)n2Cc2cccc3ccccc23)n(C)c1=O,–,-18.8% [at 11.4 µM]
Cc1nnc(SCC(N)=O)n1CC1CCCO1 (centres undefined),inactive,–
Cc1ccc(/C=N/NC(=O)C2=NNC(c3ccccc3)(c3ccccc3)C2)c(O)c1,3.16 µM (active),–
O=C(NNC(=O)C12CC3CC(CC(C3)C1)C2)c1ccccn1,8.91 µM (active),–

Structure (SMILES),Potency,"activity change, negative = inhibition"
O=C(NCc1ccccc1C(F)(F)F)c1cccc2c1C(=O)c1ccc(N3CCC(N4CCCCC4)CC3)cc1S2(=O)=O,–,34.1% [at 11.4 µM]
COc1cc(C(=O)NCc2ccncc2)cc(Br)c1OCc1ccccc1,3.98 µM (active),–
CCC(C)(C)c1ccc(Oc2ccc(N)cc2)cc1,2 µM (active),–
CC(C(=O)c1ccc(-c2ccccc2)cc1)[n+]1cccc(NC(=O)c2ccccc2)c1 (centres undefined),–,-21.8% [at 11.4 µM]
CCOC(=O)N1CCN(c2ccnc3cc(Cl)ccc23)CC1,2.51 µM (active),–
Cc1c(N=C2C=CC(=O)c3ccccc32)c(=O)n(-c2ccccc2)n1C,31.6 µM (active),–
CSc1nc(-c2ccc(Cl)cc2)nc(N)c1C#N,–,-7.46% [at 11.4 µM]
COCc1ccc(CN2CCC(C(=O)Nc3cccc(-c4cccc(Cl)c4)c3)CC2)o1,14.1 µM (active),–
CC1CCCCN1S(=O)(=O)c1ccc(C(=O)Nc2nnc(-c3ccncc3)o2)cc1 (centres undefined),8.91 µM (active),–
Cn1nnnc1Sc1ncnc2scc(-c3cccc(S(C)(=O)=O)c3)c12,14.1 µM (active),–
CN(C)CCCN(C(=O)c1ccco1)c1nc2cc3c(cc2s1)OCO3,inactive,–
CCN(CC)CCC(=O)Nc1cccc2c1C(=O)c1ccccc1C2=O,–,-4.68% [at 11.4 µM]
COc1ccc(-c2c[n+]3c(n2-c2ccc(C)cc2)CCCCC3)cc1,6.31 µM (active),–
CN1OC[C@@H]2CN[C@H](c3ccc(-c4cc5ccccc5o4)cc3)C[C@@H]21,0.0794 µM (active),–
CCCc1nc(NC2CCCCC2)c(C#N)c2c1COC(C)(C)C2,–,-15.4% [at 11.4 µM]
O=C(NCc1ccco1)/C(=C/c1cccc(C(F)(F)F)c1)c1nc2ccccc2[nH]1,–,-12% [at 11.4 µM]
Cc1cc(C(=O)CN2C(=O)c3ccccc3S2(=O)=O)c(C)n1CC1CCCO1 (centres undefined),0.501 µM (active),–
Cc1ccc2[nH]c(O)c(N=NC(=O)C3CC3c3ccccc3)c2c1Br (centres undefined),–,-21.9% [at 11.4 µM]
CN(Cc1cnc2nc(N)nc(N)c2n1)c1ccc(C(=O)N[C@@H](CCC(=O)O)C(=O)O)cc1,0.0063 µM (active),–
O=C(N/N=C\c1c(O)ccc2ccccc12)c1ccc(S(=O)(=O)N2CCCCC2)cc1,1.12 µM (active),–
Nc1ccn([C@@H]2O[C@H](CO)[C@@H](O)C2O)c(=O)n1 (some centres undefined),2.51 µM (active),–
Cc1c(C(=O)Nc2nonc2-c2ccc(F)cc2)oc2ccc(F)cc12,11.2 µM (active),–
CCOC(=O)[C@H]1[C@H]2COc3ccc(OC)cc3[C@@H]2N2C(=O)c3cc(OC)c(OC)cc3NC(=O)[C@@]12C,–,6.45% [at 11.4 µM]

Structure (SMILES),Potency,"activity change, negative = inhibition"
CC(=O)NC(c1cccs1)c1cc(Br)c2cccnc2c1O (centres undefined),4.47 µM (active),–
O=C(CN1CCCC1)N/N=C/c1c(O)ccc2ccccc12,1.78 µM (active),–
COc1ccc(-c2noc(CCCC(=O)NC3CCCC3)n2)cc1,7.94 µM (active),–
Cc1ccc2c(c1)-c1c(cnn1CC(=O)N1CCCN(Cc3ccccc3F)C1)CO2,–,-25.8% [at 11.4 µM]
COc1ccc(-c2csc3ncnc(Sc4nnnn4C)c23)cc1,3.98 µM (active),–
Nc1nc(N)c2cc(Sc3ccc4ccccc4c3)ccc2n1,10 µM (active),–
COc1ccc(NC(C)C(=O)N/N=C/c2c(O)ccc3ccccc23)cc1 (centres undefined),6.31 µM (active),–
CN(C)CCCN(C(=O)c1ccc2c(c1)CCCC2)c1nc2cc3c(cc2s1)OCO3,inactive,–
CCCCn1c(=N)n(CCOc2ccc(C)cc2)c2ccccc21,10 µM (active),–
Cc1ccc(OCC(=O)c2cc(C)n(Cc3cccs3)c2C)c([N+](=O)[O-])n1,3.98 µM (active),–
Cc1nc(SC2CC(=O)N(c3ccccc3)C2=O)n[nH]1 (centres undefined),inactive,–
O=C(CSc1ccc2ccccc2c1)Nc1nc2ccccc2[nH]1,–,78.8% [at 11.4 µM]
O=c1c2c(nc3c(-c4ccc(Cl)cc4)c[nH]n13)CCCC2,0.891 µM (active),–
CC(C)(C)c1ccc(NC(=O)N2CCCN(c3c(Cl)cncc3Cl)CC2)cc1,inactive,–
O=C(CSc1n[nH]c(-c2ccccn2)n1)Nc1ccccc1,7.94 µM (active),–
CC(C)(C)c1ccc(C(=O)N2CCCCCC2=O)cc1,5.01 µM (active),–
CCC1=C(OC(=O)N(CC)CC)N2C(=O)OC(=NCCc3c[nH]c4ccccc34)[C@]2(Cc2ccccc2)[C@H]2C1=CC[C@H]1C(=O)N(c3ccccc3)C(=O)[C@H]12,inactive,–
Cc1ccc(N=Nc2ccc(O)c3ncccc23)cc1,3.55 µM (active),–
CS(=O)(=O)Nc1cccc(NC(=O)c2cccc3c(-c4cccc(C(N)=O)c4)coc23)c1,inactive,–
COCCNc1nc(-c2cc(C)n(CCc3ccc(OC)cc3)c2C)cs1,inactive,–
O=C(c1ccc(Cn2c(=S)[nH]c3ccccc3c2=O)cc1)N1CCN(c2ccccn2)CC1,3.16 µM (active),–
N#C/C(=C\Nc1ccc2cn[nH]c2c1)c1nc(-c2ccc(Cl)cc2)cs1,–,11% [at 11.4 µM]
C(=N\NC(=Nc1ccccc1)c1ccccn1)/c1ccccn1,inactive,–

Structure (SMILES),Potency,"activity change, negative = inhibition"
Cn1c(SCC(=O)N/N=C/c2ccc([N+](=O)[O-])s2)nnc1-c1ccccc1,22.4 µM (active),–
COc1cc(C(=O)Oc2cccc(Nc3ncnc4ccccc34)c2)cc(OC)c1OC,3.98 µM (active),–
O=c1c2c(-c3ccccc3)csc2nc2c3ccccc3c(NCCN3CCOCC3)nn12,–,-12% [at 11.4 µM]
CCCC(=O)NC(c1ccc(Cl)cc1Cl)c1ccc2cccnc2c1O (centres undefined),2.51 µM (active),–
O=C(N/N=C(\c1ccccc1)c1ccccn1)c1ccccc1Cl,3.98 µM (active),–
c1ccc2c(c1)C(=NC1CCCCC1)NC2=NC1CCCCC1,inactive,–
NC(=O)c1cccc(-c2ccnc3c2CC(C(=O)Nc2cccc(C(F)(F)F)c2)O3)c1 (centres undefined),3.98 µM (active),–
CC(NC1=CC(=O)c2cccnc2C1=O)C(O)c1ccccc1 (centres undefined),15.8 µM (active),–
CCN(CC)c1ccc(/C=C/c2cccc[n+]2C)c(OC)c1,2 µM (active),–
CCOC(=O)c1c(-c2ccccc2)oc2ccc(OCC(=O)NN)cc12,28.2 µM (active),–
C/C(=N\NC(=O)c1cc(-c2cccnc2)nc2ccccc12)c1ccc(O)cc1O,2.51 µM (active),–
Cc1ccc(C(=O)O)cc1N1C(=O)c2cccc3c([N+](=O)[O-])ccc(c23)C1=O,inactive,–
O=C1N/C(=N/N=C/c2ccccc2O)SC1Cc1ccc(F)cc1 (centres undefined),12.6 µM (active),–
O=c1c(O)c(-c2ccccc2)oc2ccccc12,–,-28.6% [at 11.4 µM]
Cc1cc[n+](C(C)C(=O)c2ccc(-c3ccccc3)cc2)cc1 (centres undefined),10 µM (active),–
CCn1c(C)cc(C(=O)CN2C(=O)c3ccccc3S2(=O)=O)c1C,0.398 µM (active),–
CC(C)(C)c1cc(C(=O)N/N=C/c2ccc([N+](=O)[O-])s2)n[nH]1,11.2 µM (active),–
CC[n+]1c(/C=C/c2c[nH]c3ccccc23)ccc2cc(C)ccc21,35.5 µM (active),–
CC(Oc1ccc(F)cc1)C(=O)Nc1nc(-c2ccccn2)cs1 (centres undefined),2.51 µM (active),–
Cc1c(CC(=O)NCCCC(=O)O)c(=O)oc2cc3c(cc12)CCC(C)(C)O3,11.2 µM (active),–
